# According to PubChem BioAssay (NCI):
# This is part of a sample that, as a whole, favours compounds with a hit. Of some 83,000 tested, about 20% had one in any assay.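 A percent growth of 40 corresponds to 60% growth inhibition; 0 means no net growth; -100 means all cells died. Active threshold: below 10.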 Values without a mark were called inactive. The source made the active and inactive calls.
# Tested on: MDA-MB-231 breast
# Assay: NCI-60 one-dose screen, 48 h (100 = growth as untreated, 0 = no growth, -100 = all killed)
# Conditions: 10 µM unless noted
row,Compound,growth
1,O=c1nc(-c2ccccc2)c2cc(-c3ccc(N4CCCC4)nc3)ccc2[nH]1,59.8%
2,O=[N+]([O-])c1cccc(CN(Cc2cccc([N+](=O)[O-])c2O)c2ccccc2)c1O,68.8%
3,Oc1ccccc1-c1nc2c3ccccc3c3ccccc3c2o1,81.7%
4,CN(C)CCCn1c2c(c3cc(-c4ccco4)ccc3c1=O)C(=O)c1ccccc1-2,53.3%
5,COc1ccc(C2CC(c3ccc(OC)cc3O)=NN2c2ccc(S(N)(=O)=O)cc2)cc1 (stereo not drawn),61.1%
6,Cc1c(Cl)cccc1NC(=O)c1sc2nc3c(cc2c1N)CCCCCC3,34.2%
7,[2H]c1cc2c(c([2H])c1F)/C(=C/c1[nH]c(C)c(C(=O)NCCN(CC)CC)c1C)C(=O)N2,67.7%
8,CC(=O)Oc1c2c(nc3c1c1ccccc1n3Cc1ccccc1)-c1ccccc1C2,80.4%
9,C=C(C)[C@@H]1CC[C@]2(C(=O)n3ccnc3)CC[C@]3(C)[C@H](CC[C@@H]4[C@@]5(C)CCCNC(C)(C)[C@@H]5CC[C@]43C)[C@@H]12,20.5%
10,CC(C)C[C@H](C(=O)O)N(C)C(=O)[C@@H]1CCCN1C(=O)[C@H](C)OC(=O)[C@H](CCC(N)=O)NC(=O)[C@@H]1CCC(=O)N1,108%
11,COC(=O)CCc1cc(O)c2c(c1)[C@@H](C(=O)OC)[C@H](c1ccc(O)c(O)c1)O2,78.8%
12,CCCCN(CCCC)CC(CN(CC)CC)OC(=O)Nc1ccccc1 (stereo not drawn),69.7%
13,COC(=O)CCc1n(Cc2ccc3ccccc3c2)c2ccccc2[n+]1Cc1ccc2ccccc2c1,-39.4% (active)
14,COc1ccc(Nc2nc(SCC(C)C)nc(-c3ccc(F)cc3)c2C#N)cc1,89.3%
15,CCCS(=O)(=O)Nc1ccc(F)c(C(=O)c2c[nH]c3ncc(-c4ccc(OCCCC5CCCCN5)nc4)cc23)c1F (stereo not drawn),14.9%
16,CC(=O)c1ccc(NC(=O)CSc2nnc(-c3cc(-c4ccc(C)cc4)nc4ccccc34)o2)cc1,-2.97% (active)
17,Oc1ccc(CNNc2ccnc3c(O)cccc23)c2cccnc12,37.4%
18,COc1ccc(-c2cs/c(=N\N=C\c3ccc(O)cc3O)n2/N=C/c2ccc(O)cc2O)cc1,1.96% (active)
19,c1ccc(-c2n(Cc3ccc4ccccc4n3)cc[n+]2Cc2ccc3ccccc3n2)cc1,30.5%

row,Compound,growth
1,O=C1C(Cl)=C(NCCCN(CCCNC2=C(Cl)C(=O)c3ccccc3C2=O)C2=C(Cl)C(=O)c3ccccc3C2=O)C(=O)c2ccccc21,38.5%
2,CCc1ccc(OCc2ccccc2C(=O)Nc2ccc3nc(C)cc(N)c3c2)cc1,-82.4% (active)
3,CC1CCN(CCCCCOc2ccc3oc4cc(Cl)ccc4c(=O)c3c2)CC1,44.3%
4,Nc1ccccc1NS(=O)(=O)c1ccc(Cl)cc1,98.2%
5,COc1cc(C2=NNC(c3ccc(N(C)C)cc3)C2)cc(OC)c1OC (stereo not drawn),31.9%
6,COc1cc(NC(=O)Nc2cnc(Nc3ccc(N4CCOCC4)cc3)nc2Oc2ccc(C(F)(F)F)cc2)cc(OC)c1,96.7%
7,C=C(C)[C@@H]1CC[C@]2(C(=O)O)CC[C@]3(C)[C@H](CC[C@@H]4[C@@]5(C)C[C@@H](CC#Cc6ccc(Cl)cc6)C(=O)C(C)(C)[C@@H]5CC[C@]43C)[C@@H]12,6.05% (active)
8,Cc1cc(Nc2nc(SCc3ccc(C(=O)Nc4ccc(F)cc4N)cc3)nn3cccc23)n[nH]1,22.8%
9,O=C(/C(=C/c1ccc([N+](=O)[O-])cc1)SCc1ccc(F)cc1)c1ccc(Cl)cc1,58.7%
10,C#C[C@@]1(O)[C@@H](CO)O[C@@H](n2cc(Br)c3c(N)ncnc32)[C@@H]1O,2.76% (active)
11,CC(=O)[C@@H]1CC[C@]2(C(=O)O)CC[C@]3(C)[C@H](CC[C@@H]4[C@@]5(C)Cc6c([nH]c7ccccc67)C(C)(C)[C@@H]5CC[C@]43C)[C@@H]12,83%
12,CC[C@]12C=CCN3CC[C@@]4(c5cc(NC(=O)CCC(=O)O[C@H]6CC[C@H]7[C@@H]8CC[C@H]9CC(=O)CC[C@]9(C)[C@H]8CC[C@]67C)c(OC)cc5N(C)[C@H]4[C@@](O)(C(=O)OC)[C@@H]1OC(C)=O)[C@@H]32,83%
13,CCCCCOC(=O)c1ccccc1O,110%
14,O=C1CCC23OC(c4ccccc4N12)C(O)C(O)C3O (stereo not drawn),103%
15,N#Cc1c(NC(=O)c2cccs2)[n+]([O-])c2cc(C(F)(F)F)ccc2[n+]1[O-],96.8%
16,Cc1[nH]c2ncnc(Oc3ccc(NC(=O)Nc4ccc(Cl)c(C(F)(F)F)c4)cc3)c2c1C,44.6%
17,c1cc(CNC23CC4CC(CC(C4)C2)C3)cc(C[N+](Cc2cccc(CNC34CC5CC(CC(C5)C3)C4)c2)(Cc2cccc(CNC34CC5CC(CC(C5)C3)C4)c2)Cc2cccc(CNC34CC5CC(CC(C5)C3)C4)c2)c1 (stereo not drawn),16.7% [42 µM]
18,C[C@H]1[C@H](C)CC[C@]2(C(=O)OCCCC[P+](c3ccccc3)(c3ccccc3)c3ccccc3)CC[C@]3(C)C(=CC[C@@H]4[C@@]5(C)CC[C@H](OC(=O)C(Cl)Cl)C(C)(C)[C@@H]5CC[C@]43C)[C@H]12,-68.8% (active)
19,O=C(Nc1nc(-c2ccccc2)cs1)c1cc(-c2ccc(Br)cc2)nc2ccccc12,57.8%
